This is a sample that favours compounds with a hit; in the whole collection about 5.7% have one here.
DAX1 inh-1 = inhibits human nuclear receptor DAX1; P51843; HEK293 Gal4-DAX1 luciferase reporter, luminescence; inhibition, % at 6.75 µM; 340,000 tested, 0.99% active;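 active = inhibition above the mean over all tested compounds plus 3 SD, cut at about 4.2% in these data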;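 also: inhibition shows as a rise in luminescence from relieved DAX1 repression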
Target sequence (P51843 207-470 limits assumed): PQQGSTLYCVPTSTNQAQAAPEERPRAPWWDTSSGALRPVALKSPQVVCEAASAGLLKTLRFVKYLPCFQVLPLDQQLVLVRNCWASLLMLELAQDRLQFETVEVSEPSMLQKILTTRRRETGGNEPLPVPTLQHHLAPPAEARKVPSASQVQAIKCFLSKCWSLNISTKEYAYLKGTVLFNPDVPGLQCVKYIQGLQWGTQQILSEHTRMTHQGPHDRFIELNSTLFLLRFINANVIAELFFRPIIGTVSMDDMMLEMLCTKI
ssDAF12 agonist = activators of S. stercoralis DAF-12 nuclear receptor; 370,000 tested, 1% active; HEK293 ssDAF-12/GRIP1 lit1-tk-luc reporter, luminescence; % of 3 µM dafachronic acid response; activation, % at 6.8 µM;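 active = activation above the mean over all tested compounds plus 3 SD, cut at about 0.9% in these data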
hcDAF12 agonist = H. contortus DAF-12 activation, primary screen; 370,000 tested, 1.4% active; HEK293 hcDAF-12 lit1-tk-luc reporter, luminescence; 0% DMSO, 100% Δ7-dafachronic acid; activation, % at 6.8 µM;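 active = activation above the mean of all tested compounds plus 3 SD, cut at about 5.5% in these data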
DAX1 inh-2 = blocks DAX1 repression of SF-1 activated StAR promoter; inhibition, % at 6.8 µM; 370,000 tested, 1.1% active; HEK293T StAR-luciferase reporter, SF-1/DAX-1 repression relief; AID 652010;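 active = inhibition above the mean over all tested compounds plus 3 SD, cut at about 3.6% in these data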;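 also: higher inhibition means more luminescence from relief of DAX-1 repression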
AHR act = human AHR activation | AHR-responsive luciferase reporter cells, luminescence | activation, % at 5 µM | 320,000 tested, 2.5% active | AID 2796; in the data active = activation above about 47%
hgDAF-12 ag = hgDAF-12 agonism, primary luciferase screen; 370,000 tested, 1.8% active; activation, % at 6.8 µM; HEK293 GAL4-hgDAF12 UAS-luciferase reporter, agonist luminescence; normalized to butyrate control;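 active = activation above a cutoff set at the mean of all screened compounds plus 3 SD, cut at about 10% in these data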
DAX1 inh confirm = confirmation of human DAX1 (NR0B1) inhibitors; shares compounds with DAX1 inh-2; HEK293T StAR-promoter luciferase reporter, SF-1/DAX-1 repression; AID 652134; inhibition, % at 6.8 µM; 2,400 tested, 87% active;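 active = inhibition above the average of every tested compound plus 3 SD, cut at about 3.8% in these data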;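 also: active compounds raise luminescence by relieving repression of the StAR reporter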
Target sequence (P51843 whole entry, looked up): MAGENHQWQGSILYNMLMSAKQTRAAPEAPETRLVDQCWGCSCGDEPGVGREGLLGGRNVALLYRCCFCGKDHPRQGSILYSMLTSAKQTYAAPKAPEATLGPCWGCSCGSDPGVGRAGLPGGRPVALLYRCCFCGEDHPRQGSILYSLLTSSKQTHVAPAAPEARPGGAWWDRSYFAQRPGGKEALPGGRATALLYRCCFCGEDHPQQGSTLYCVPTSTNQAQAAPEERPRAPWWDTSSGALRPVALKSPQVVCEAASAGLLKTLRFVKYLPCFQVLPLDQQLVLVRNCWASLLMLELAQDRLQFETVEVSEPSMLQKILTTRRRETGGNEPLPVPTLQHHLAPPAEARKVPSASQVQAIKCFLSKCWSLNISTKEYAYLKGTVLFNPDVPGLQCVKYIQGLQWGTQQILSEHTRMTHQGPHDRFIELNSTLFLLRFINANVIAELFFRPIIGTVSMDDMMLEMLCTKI
SF1 mutant ctr = nonselective inhibitor or artifact in SF-1 mutant DAX1 counter-screen; AID 652136; inhibition, % at 6.8 µM; shares compounds with DAX1 inh-2; 2,400 tested, 78% active; HEK293 StAR-luciferase, SF-1 AF2 mutant, luminescence;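 active = inhibition above the mean of all tested compounds plus 3 SD, cut at about 3% in these data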
LXR ag = activates human LXR-beta, counter-screen for hcDAF-12 agonists. HEK293 Gal4-LXR tk-luc reporter, luminescence, 24 h; normalized: DMSO 0%, positive control 100%. 3,400 tested, under 10 active. shares compounds with hcDAF12 agonist. activation, % at 6.8 µM;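 active = mean percent activation of the reporter above a cutoff set as the average over tested compounds plus their standard deviation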
hcDAF12 conf = confirmation of H. contortus DAF-12 agonists | AID 743032 | 3,400 tested, 61% active | shares compounds with hcDAF12 agonist | HEK293 hcDAF-12 lit1-tk-luc reporter, luminescence; % of Δ7-dafachronic acid response | activation, % at 6.8 µM;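 active = mean activation across triplicate tests above the threshold derived from the earlier primary screen, cut at about 5.5% in these data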
hgDAF12 conf = confirmation of H. glycines DAF-12 agonists. AID 743050. HEK293 GAL4-hgDAF12 luciferase reporter, agonist mode; percent of butyrate response. shares compounds with hgDAF-12 ag. activation, % at 6.8 µM. 3,300 tested, 80% active;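 active = mean activation over triplicate wells above the hit cutoff derived from the earlier primary screen, cut at about 11% in these data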
LXR ag 2 = counter-screen for DAF-12 agonists: agonists of human LXR-beta. shares compounds with hgDAF-12 ag. 3,300 tested, under 10 active. HEK293 Gal4-LXR luciferase reporter, 24 h. activation, % at 6.8 µM;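 active = mean activation of the triplicate above a set limit carried over from the primary screen, none filed active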
Each line names hits and unclear results; the compound was inactive in the other large screens (follow-up assays come after a bar, where shown).

COc1ccc(/C=C/c2cc(O)cc(OC3OC(CO)C(O)C(O)C3O)c2)cc1 (stereo not drawn)	hcDAF12 agonist 6.9, DAX1 inh-2 8.8, hgDAF-12 ag 17 (no result: AHR act) | DAX1 inh confirm 16 | SF1 mutant ctr 8.2 | LXR ag inactive | hcDAF12 conf 7.8 | hgDAF12 conf 11 | LXR ag 2 inactive
N#C/C(=N\Nc1ccc(F)cc1)C(=N)N1CCCCC1	DAX1 inh-1 5.3, ssDAF12 agonist 0.9, hcDAF12 agonist 8.1, DAX1 inh-2 6.0, hgDAF-12 ag 18.2 | DAX1 inh confirm 17.8 | SF1 mutant ctr 7.1 | LXR ag inactive | hcDAF12 conf inactive | hgDAF12 conf 17.9 | LXR ag 2 inactive
CN(CCC#N)c1ccc(/C=C(\C#N)c2ccccn2)cc1	ssDAF12 agonist 2.1, hcDAF12 agonist 16.9, DAX1 inh-2 5.7, hgDAF-12 ag 23.0 | DAX1 inh confirm 11.9 | SF1 mutant ctr inactive | LXR ag inactive | hcDAF12 conf inactive | hgDAF12 conf 14.8 | LXR ag 2 inactive
CCC/C=N/NC(=O)c1ccc(F)cc1	none
O=C(Nc1ccnc(-c2ccncc2)n1)c1ccccc1Cl	none
CN(C)c1ccc(C(=S)NCc2ccco2)cc1	ssDAF12 agonist 0.9, hcDAF12 agonist 7.5, DAX1 inh-2 5.2, hgDAF-12 ag 16 | DAX1 inh confirm 11 | SF1 mutant ctr 5.6 | LXR ag inactive | hcDAF12 conf 10 | hgDAF12 conf 20 | LXR ag 2 inactive
CC1CCN(C(=O)c2cc(-c3ccccc3O)on2)CC1	ssDAF12 agonist 1.1, hcDAF12 agonist 6.2, DAX1 inh-2 10, hgDAF-12 ag 24 | DAX1 inh confirm 12 | SF1 mutant ctr 9.4 | hgDAF12 conf 17 | LXR ag 2 inactive
O=C(c1cc(-c2cccc(O)c2)on1)N1CCOCC1	DAX1 inh-2 8.0, hgDAF-12 ag 16 | DAX1 inh confirm 13 | SF1 mutant ctr 7.1 | hgDAF12 conf 12 | LXR ag 2 inactive
Cc1cc(C)c(NC(=O)c2ccc3nccnc3c2)c(C)c1	none (no result: AHR act)
CC(=O)N1C(=O)c2cccc3cccc(c23)C(=O)N1C(C)=O	none (no result: DAX1 inh-1, ssDAF12 agonist, hcDAF12 agonist, DAX1 inh-2, hgDAF-12 ag)
Cc1ccc([C@@H]2CC=C(C(=O)O)[C@H](c3ccc(Cl)cc3)N2S(=O)(=O)c2ccccc2C)cc1	none
Cn1c(-c2ccccc2)c(/C=N/NC(=O)c2ccc(O)cc2)c2ccccc21	DAX1 inh-1 8.7, DAX1 inh-2 4.5, hgDAF-12 ag 14 | DAX1 inh confirm 12 | SF1 mutant ctr 7.6 | hgDAF12 conf 22 | LXR ag 2 inactive
CN(C(=O)C1CCC(=O)N(CCc2ccc(Cl)cc2)C1)C1CCOCC1 (stereo not drawn)	none
COc1ccc(C2CC(c3ccc4ccccc4c3)=NN2C(=O)COC(=O)C2CCC(=O)N2)cc1 (stereo not drawn)	ssDAF12 agonist 1.2, hcDAF12 agonist 10.4, DAX1 inh-2 6.7, hgDAF-12 ag 15.4 | DAX1 inh confirm 14.6 | SF1 mutant ctr 6.5 | LXR ag inactive | hcDAF12 conf 6.0 | hgDAF12 conf 19.5 | LXR ag 2 inactive
COc1ccc([C@H]2Cc3cc(O)cc(O)c3C(=O)O2)cc1O	ssDAF12 agonist 2.3, hcDAF12 agonist 14.1, DAX1 inh-2 5.2, hgDAF-12 ag 18.1 | DAX1 inh confirm 20.0 | SF1 mutant ctr 12.7 | LXR ag inactive | hcDAF12 conf 10.7 | hgDAF12 conf 25.2 | LXR ag 2 inactive
COC(=O)[C@]12C[C@H](CC(=O)NCc3cccc4ccccc34)C(=O)N(CCC3=CCCCC3)C1=C[C@H](COCc1ccccc1)O[C@@H]2C	none (no result: DAX1 inh-1, AHR act)
Clc1ncc(Cn2cccn2)s1	none
Cc1cc(/C=C(\C#N)C(=O)Nc2ccccc2F)c(C)[nH]1	DAX1 inh-2 12, AHR act 66, hgDAF-12 ag 17 | DAX1 inh confirm 15 | SF1 mutant ctr 5.5 | hgDAF12 conf 16 | LXR ag 2 inactive
O=C(O)c1ccccc1C(=O)Nc1cc(-c2ccccc2)[nH]n1	none
CC1CCc2sc(C(=O)NCC3CCCO3)cc2C1 (stereo not drawn)	DAX1 inh-2 7.2, hgDAF-12 ag 15 (no result: AHR act) | DAX1 inh confirm 9.9 | SF1 mutant ctr 6.5 | hgDAF12 conf 13 | LXR ag 2 inactive
O=C(NC1CCCCC1)c1ccc(-c2ccccc2[N+](=O)[O-])o1	ssDAF12 agonist 1.1, hcDAF12 agonist 7.9, DAX1 inh-2 9.3, AHR act 59.4, hgDAF-12 ag 15.2 | DAX1 inh confirm 8.9 | SF1 mutant ctr 5.5 | LXR ag inactive | hcDAF12 conf 7.3 | hgDAF12 conf 14.4 | LXR ag 2 inactive
COC(=O)c1ccc(NC(=O)Nc2ccc3c(c2)nc(C)n3C)cc1	none
O=C1C(=Cc2ccc(Cl)cc2)CCc2ccccc21	DAX1 inh-2 7.4, hgDAF-12 ag 15 (no result: DAX1 inh-1, AHR act) | DAX1 inh confirm 7.4 | SF1 mutant ctr 3.3 | hgDAF12 conf inactive | LXR ag 2 inactive
O=C(Nc1ccc2oc(-c3ccccc3F)nc2c1)c1ncn[nH]1	hcDAF12 agonist 6.4, DAX1 inh-2 5.0, hgDAF-12 ag 18.7 | DAX1 inh confirm 9.3 | SF1 mutant ctr 5.3 | hgDAF12 conf 18.6 | LXR ag 2 inactive
Cc1ccc(-c2cnc3cc(C)nn3c2)cc1	hcDAF12 agonist 5.9, DAX1 inh-2 9.7, hgDAF-12 ag 18 | DAX1 inh confirm 11 | SF1 mutant ctr 5.2 | hgDAF12 conf 12 | LXR ag 2 inactive
O=C(NCCc1ccccc1)c1cnc2ccccn2c1=O	DAX1 inh-2 5.2, hgDAF-12 ag 14 | DAX1 inh confirm 13 | SF1 mutant ctr 5.7 | hgDAF12 conf 13 | LXR ag 2 inactive
CC(=O)OCc1c(C)cc(C)c(/C=C(/C#N)C(N)=O)c1C	none
OCc1cn(-c2ccccc2)nc1-c1cc2ccccc2o1	DAX1 inh-1 4.7, ssDAF12 agonist 1.1, DAX1 inh-2 5.8, hgDAF-12 ag 14 | DAX1 inh confirm 15 | SF1 mutant ctr 12 | hgDAF12 conf 15 | LXR ag 2 inactive
CN(CC(=O)Nc1ccccc1Cl)C(=O)c1ccc(-c2cccc(C(F)(F)F)c2)o1	none
COc1cccc(C(=O)Nc2nc(-c3ccncc3)cs2)c1	none

Screening results from PubChem BioAssay.
